Shown are actives, neighbours in structure and some others; about 0.2% of the full set was active somewhere.
Apoferritin bind = qHTS Assay for Identification of Novel General Anesthetics; Ferritin light chain (Equus caballus), P02791; apoferritin/1-aminoanthracene competitive binding, fluorescence; Potency, µM (doses to about 77.5 µM), inactives show at the highest dose activity change, negative = displacement, hits mostly inhibitors; actives 0.074% (n = 350,000); AID 485281, 2010; note: potency is the fitted concentration of half-maximal effect; % is set by controls: 0 for no effect and ±100 for the full control effect; nearly all actives have a fitted effect of over 20% in size
Target sequence (P02791 2-175 limits assumed): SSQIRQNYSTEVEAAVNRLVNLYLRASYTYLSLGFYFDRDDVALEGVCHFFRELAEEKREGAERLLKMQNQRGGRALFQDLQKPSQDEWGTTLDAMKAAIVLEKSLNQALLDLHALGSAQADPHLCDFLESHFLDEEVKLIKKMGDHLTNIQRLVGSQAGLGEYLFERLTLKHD
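Probe: 1-aminoanthracene (50% saturated, PBS). Protein: horse-spleen apoferritin, 10 uM. Incubation: 10 min, room temperature. Detection: 380 nm excitation, 535 nm emission. Analysis: normalized response, four-parameter Hill.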
LDHA block = qHTS assay for inhibitors of human lactate dehydrogenase | actives 0.15% (n = 480,000) | AID 1347041, 2019 | purified LDHA, NADH/diaphorase-resazurin fluorescence; stronger effect = lower value | activity change, % (values are at about 110 or 230 µM); in the data active = activity change below about -30%; inconclusive = mostly about -25% to -30%;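 note: plate controls were DMSO wells for no effect and wells without enzyme for full effect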
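Human LDH5 (2 nM) was incubated with 0.06 mM NADH and 0.2 mM pyruvate for 5 min at room temperature in Tris pH 7.4. Remaining NADH was coupled through diaphorase/resazurin, and resorufin fluorescence was read at 0 and 20 min.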
miR-21 act = qHTS Assay for Modulators of miRNAs and/orActivators of miR-21 | HeLa miR-21 FLuc reporter, luciferase, 48 h | Potency, µM (doses to about 38.3 µM), for inactives: at the highest dose activity change, positive = activation, usual class: activators | 340,000 tested, under 10 active;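 note: % of control where 0% means no effect; miR-21 action dims this reporter so a rising signal means less miR-21 action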
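Luminescence from a firefly luciferase reporter carrying a miR-21 binding site downstream, stably expressed under a CMV promoter in HeLa cells that make miR-21 endogenously, reports miRNA modulation after 48 h compound exposure up to approximately 40uM final.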
An asterisk follows results filed as active; ? = inconclusive; / = no result given; ! = not confirmed by another sample. Unless noted, calls come from the whole dose curve; as a rule, active = well fitted curve in the direction sought with a large enough effect; inconclusive = small, poorly fitted or top-dose-only effect, or another doubt; inactive = no such curve, though single readings can be large; an effect the other way counts as inactive or inconclusive.

SMILES | Apoferritin bind | LDHA block | miR-21 act
CC(C)N(C(=O)CO/N=C/c1cccc([N+](=O)[O-])c1)C(C)C | 45µM* | 0 | -4%
Cn1c(CC(=O)Nc2cccc(C(F)(F)F)c2)nnc1SCC(=O)c1ccc(C#N)cc1 | / | -32* | /
CC(C)N(C(=O)/C=C/c1cccc([N+](=O)[O-])c1)C(C)C | ? | -1 | -10%
O=C(Nc1nc(-c2ccc3ccccc3c2)cs1)C1CCN(S(=O)(=O)c2cccs2)CC1 | 1% | -30* | -2%
Cc1ccc(CNC(=O)c2cc(=O)c3cc(Cl)ccc3o2)cc1 | / | -2 | /
COC(=O)C1CCN(Cc2cc(=O)oc3ccc(O)cc23)CC1 | / | 0 | /
CCCCC(C(=O)N/N=C/c1ccccn1)C(=O)N/N=C/c1ccccn1 | 5% | 0 | -1%
O=C(Cn1nc(-c2ccc(Cl)cc2)ccc1=O)NCc1ccc2c(c1)OCO2 | ? | -7 | 2%
CCOc1cc(C(=O)Nc2ccc3sc(NC(=O)C(C)C)nc3c2)cc(OCC)c1OCC | / | -1 | /
Nc1ncnc(Nc2cc(Cl)ccc2Cl)c1[N+](=O)[O-] | / | 5 | /
CCc1ccc(CNC(=O)Cn2nc(-c3ccc(C)cc3)ccc2=O)cc1 | 10µM* | 5 | ?
O=C(O)c1cccc(NC(=O)c2cccc(S(=O)(=O)Nc3cccc(C(=O)O)c3)c2)c1 | 11% | -2 | 1%
COc1ccc(NC(=O)CSc2nnc(C3CCCCC3)n2N)cc1 | ? | -7 | -2%
Cc1ccc(C(=O)NCC(=O)OCC(=O)NC(C)C2CC3CCC2C3)cc1 (centres undefined) | / | -7 | /
O=C(CSc1ncnc2nc[nH]c12)Nc1ccccc1Cl | / | 5 | /
N#Cc1ccc(NC(=O)CNc2cc(S(=O)(=O)N3CCCCC3)ccc2N2CCCCC2)cc1 | / | 12 | /
NCCOc1ccc(OCCN)cc1 | / | 5 | /
Cc1ccc(N2C(=O)CC(Cc3cc(C)cc(C)c3)C2=O)cc1 (centres undefined) | -17% | 2 | -1%
COc1cc(C2CC(=O)Nc3c2c(C)nn3-c2ccc(C)cc2)cc(OC)c1O (centres undefined) | / | 95 | /
Cc1ccc(Nc2cc(C)nc3c(C)cc(C)c([N+](=O)[O-])c23)cc1 | / | 5 | /
CCCCc1c(C)c2ccc(OC)c(/C(C)=N/O)c2oc1=O | / | 1 | /
CCc1ccc(CNC(=O)Cn2nc(-c3ccc(Cl)cc3)ccc2=O)cc1 | 16µM* | -6 | -3%
O=C(CN1CCCN(c2ccc(C(F)(F)F)cn2)CC1)Nc1ccccc1Cl | / | -2 | /
O=C(Cc1ccc2ccccc2c1)Nc1cnc2ccccc2c1 | / | 12 | /
Cc1cccn2c(=O)cc(CSc3ccccc3NC(=O)c3ccccc3Cl)nc12 | / | -32* | /
SMILES | Apoferritin bind | LDHA block | miR-21 act
NCCOc1ccc(C23CC4CC(CC(C4)C2)C3)cc1 | 11µM* | -12 | ?
CCCCCCn1nc(C(=O)Nc2nc(-c3ccc(NC(C)=O)cc3)cs2)c2ccccc2c1=O | / | 0 | /
O=C1C(=Cc2cn(-c3ccccc3)nc2-c2ccc(OCc3ccc(Cl)cc3)cc2)SC(=S)N1CCS(=O)(=O)O | / | -24 | /
Cc1nn2c(=O)cc(CN3CCN(c4ncccn4)CC3)nc2s1 | / | -6 | /
O=C(Nc1cccc(Cl)c1)Nc1nnc([C@H]2C[C@H](O)[C@@H](CO)O2)s1 | / | -30* | /
CC1(C)CC(N2CCOCC2)=CC(=[N+]2CCOCC2)C1 | -3% | -10 | -1%
CCOC(=O)c1c(C)c(-c2ccccc2)n(CC(=O)NCCN2CCCCC2CC)c1C (centres undefined) | / | -2 | /
Cc1cccc(NC(=O)c2ccc(NCC3CCCO3)c([N+](=O)[O-])c2)n1 (centres undefined) | 28µM* | -14 | -29%
CCn1c2ccccc2c2cc(/C=C3/C=Cc4ccccc43)ccc21 | / | -55* | /
Cc1cc(C)n(Cc2ccc(C(=O)N/N=C/c3ccc(-c4ccc([N+](=O)[O-])cc4)o3)o2)n1 | -20% | -65* | -7%
Cc1[nH]c2ccccc2c1N=Nc1ccc(F)cc1 | ? | -5 | -22%
CCn1c2ccccc2c2cc(CN3CCN(S(=O)(=O)Cc4ccccc4)CC3)ccc21 | -1% | -30* | -1%
O=C(CCc1nc2ccccc2s1)NC1CCCC(C(F)(F)F)C1 (centres undefined) | / | 7 | /
CCCCCCCc1c(C(=O)O)c2ccccc2c2ccccc12 | / | 1 | /
CN(Cc1cc2ccccc2[nH]c1=O)C(=O)c1cccc(Cl)c1 | / | -6 | /
O=C(CCc1c[nH]c2ccccc12)NCc1ccncc1 | 1% | -32*! | 0%
COc1cc(NC(=O)CCc2c[nH]c3ccccc23)cc(OC)c1OC | / | 3 | /
Nn1cnnc1SCC(=O)Nc1ccc(C2CCCCC2)cc1 | 7.1µM* | -2 | -41%
CNC(=O)CCS(=O)(=O)Cc1coc(-c2ccc(F)cc2)n1 | / | 0 | /
CC(C)Sc1nc2c(c(=O)[nH]c(=O)n2C)n1Cc1ccccc1Cl | / | 2 | /
Cc1cc(C)cc(CC2CC(=O)N(c3nc(C)cc(C)n3)C2=O)c1 (centres undefined) | 5.6µM* | 0 | -51%
COc1ccccc1NC(=O)/C(C#N)=C/c1coc2ccc(C)cc2c1=O | / | 0 | /
CNC(=S)N/N=C(/C)c1ccccn1 | / | -12 | /
COc1ccc(C(=O)/C=C/c2ccc(F)cc2)c(OC(=O)c2ccccc2C)c1 | / | 12 | /
O=C(C1CCN(Cc2cccs2)CC1)N1CCN(Cc2ccc3c(c2)OCO3)CC1 | -4% | -33* | 9%
SMILES | Apoferritin bind | LDHA block | miR-21 act
CCCCCCCCC(=O)N/N=C/c1ccccn1 | 13µM* | -3 | 11%
O=C(COc1ccc2ccccc2c1)Nc1cnc2ccccc2c1 | / | -33* | /
CCOC(=O)c1cc(NC(=O)c2ccc(-c3cc4ccccc4oc3=O)cc2)ccc1N1CCOCC1 | / | 4 | /
Cc1cccc(NC(=O)c2ccc(NCC3CCCO3)c([N+](=O)[O-])c2)c1 (centres undefined) | 3% | -13 | -27%
Cc1cccc(CC(=O)N2CC(=O)Nc3ccc(Br)cc3C2c2ccccc2)c1 (centres undefined) | / | -8 | /
CC1C[N+](=C2C=C(N3CCOCC3)CC(C)(C)C2)CC(C)O1 (centres undefined) | 8% | -57* | 1%
Nn1c(SCC(=O)Nc2cccc(F)c2)nnc1C1CCCCC1 | 8.9µM* | -3 | -5%
O=S1(=O)CCN(Cc2ccccc2C(F)(F)F)CC1 | -7% | -2 | 3%
COc1cc(C2CC(=O)Nc3nc(C)[nH]c(=O)c32)ccc1OCc1ccccc1Cl (centres undefined) | / | 0 | /
Cc1occc1-c1nnc(SC(C(=O)Nc2cccc(C(F)(F)F)c2)c2ccccc2)o1 (centres undefined) | / | 1 | /
CCn1c2ccccc2c2cc(CN3CCN(S(=O)(=O)CC)CC3)ccc21 | -12% | / | -1%
COc1ccc(NC(=O)c2c(NC(=O)CCC(=O)O)sc3c2CCC(C(C)(C)C)C3)cc1 (centres undefined) | / | -30* | /
Cc1cccc(Nc2nc3c(c(=O)[nH]c(=O)n3C)n2CC(=O)O)c1C | / | 7 | /
